The supplement of paper PMC10646978

What follows are molecules tested on RAW-Dual (murine macrophage reporter line) (assay: viability score (confluency relative to resting cells, overnight) (fraction); higher = more viable, active = viable (0.7 or more)). Settings: modulator concentration 10 µM.
Summary of the method: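 Confluency was the readout: RAW-Dual macrophages were imaged with IncuCyte after an overnight exposure to compound at 10 μM final. IncuCyte software produced two masks over all imaged wells. The viability score expresses confluency against resting cells, and both masks had to exceed 70% of resting cells for a compound to meet the cutoff.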
In the case of O=C(CCn1c(=O)oc2ccccc21)Nc1ccccc1, the viability score is reported as 0.998 (active). With O=C(Nc1ccncc1)c1ccc(OCC2CCOCC2)nc1 the viability score was 0.996 (active). For CNCC[C@@H](Oc1ccccc1C)c1ccccc1.Cl, the viability score was 0.958 (active). In the case of Brc1ccc2ncnc(Nc3ccccc3)c2c1, the viability score is reported as 1 (active). O=C(NC12CC3CC(CC(C3)C1)C2)N1CCOCC1 was tested, and the viability score was 0.967 (active). Cc1cc(NC2CCCC2)nc2ccccc12 was tested, and the viability score was 0.608 (inactive). With O=C(CCC(=O)OCC(=O)c1cccs1)Nc1ccc(Oc2ccccc2)cc1 the viability score was 1 (active). In the case of COC(=O)C1C(=O)C(=CNCc2ccccc2)C(=O)CC1(C)C (centres undefined), the viability score is reported as 1 (active). In the case of Cc1cnc(NC(=O)C2=C(O)c3ccccc3S(=O)(=O)N2C)s1, the viability score is reported as 1.01 (active). NNC(=O)CN1C(=O)C2CC=C(Cl)CC2C1=O (centres undefined) was tested, and the viability score was 0.999 (active). In the case of O=C(COc1ccc2ccccc2c1)Nc1cnoc1, the viability score is reported as 1 (active). In the case of Br.Fc1ccc(-c2csc(Nc3ccc4c(c3)OCO4)n2)cc1, the viability score is reported as 0.999 (active). In the case of Cc1occc1C(=O)Nc1ccc([N+](=O)[O-])cc1Cl, the viability score is reported as 0.995 (active). With Cn1cnc2cc(NCc3ccc(Br)cc3)ccc21 the viability score was 0.984 (active). With C[C@H](NC(=O)C(=O)Nc1ccccc1C(C)(C)C)C(=O)N[C@@H](CC(=O)O)C(=O)COc1c(F)c(F)cc(F)c1F the viability score was 0.606 (inactive). For O=C(NCCc1csc(-c2ccc(F)cc2)n1)c1ccc(Br)cc1, the viability score was 0.999 (active). With CCN(CC)Cc1cc(Nc2ccnc3cc(Cl)ccc23)ccc1O.Cl.Cl.O.O the viability score was 0.931 (active). For CC1(C)CCC2(C(=O)O)CCC3(C)C(=CCC4C5(C)CCC(O)C(C)(C)C5CCC43C)C2C1 (centres undefined), the viability score was 0.999 (active). NNC(=O)c1ccncc1 was tested, and the viability score was 0.999 (active). O=C(Nc1ccccn1)NC1CCS(=O)(=O)C1 (centres undefined) was tested, and the viability score was 0.948 (active). For Cc1ccccc1CC(CC(=O)O)C(=O)O (centres undefined), the viability score was 1.03 (active). COc1ccc(Cn2cc3c(-c4ccc(F)cc4)nnc-3c3cc(OC)c(OC)cc32)cc1 was tested, and the viability score was 0.141 (inactive). For CC(C)c1ccc(N(CC(=O)NCCSCc2ccc(Cl)cc2)S(C)(=O)=O)cc1, the viability score was 1.01 (active). With Nc1ccc(C=Cc2ccccc2)cc1 the viability score was 0.973 (active). COc1nn(C)cc1C(=O)Nc1ccc(C(=O)NCCN2CCOCC2)cc1 was tested, and the viability score was 0.994 (active). With CC12CCC(=O)C=C1C=CC1C2CCC2(C)C1CCC21CCC(=O)O1 (centres undefined) the viability score was 1.01 (active). In the case of CC(=O)Nc1cc2nc3ccccc3nc2cc1NC(C)=O, the viability score is reported as 1 (active). For C[C@H](Nc1ncnc2[nH]cnc12)c1cc2cccc(Cl)c2c(=O)n1-c1ccccc1, the viability score was 0.906 (active). In the case of COc1ccc(C(=O)Nc2cc(C)nc3c(C)cc(C)cc23)cc1OC, the viability score is reported as 0.589 (inactive). CS(=O)(=O)N(CC(=O)NCCSCc1cccc(Cl)c1)c1cccc(Cl)c1 was tested, and the viability score was 1 (active). In the case of O=C(O)CCCCC1SCC2NC(=O)NC21 (centres undefined), the viability score is reported as 0.997 (active). In the case of COc1ccc(NC(=O)CN(c2ccc(C)c(C)c2)S(C)(=O)=O)cc1, the viability score is reported as 0.998 (active). With O=C(CCCN1CCC(O)(c2ccc(Cl)cc2)CC1)c1ccc(F)cc1 the viability score was 1.01 (active). Cn1nc(CNS(=O)(=O)c2cccc(C(F)(F)F)c2)c2c1CCOC2 was tested, and the viability score was 1 (active). CC1CCN(C2CC(=O)N(c3ccc(S(=O)(=O)N4CCOCC4)cc3)C2=O)CC1 (centres undefined) was tested, and the viability score was 1 (active). In the case of COc1ccc2cc1Oc1ccc(cc1)C[C@H]1c3c(cc4c(c3Oc3cc5c(cc3OC)CCN(C)[C@@H]5C2)OCO4)CCN1C, the viability score is reported as 0.991 (active). In the case of COc1ccc(C(=O)ON=C(N)c2ccc(OC)c(OC)c2)cc1OC, the viability score is reported as 1.01 (active). For Cc1ccc(S(=O)(=O)NC(=O)NN2CC3CCCC3C2)cc1 (centres undefined), the viability score was 0.987 (active). For CCc1cnn2c(NCc3ccc[n+]([O-])c3)cc(N3CCCC[C@H]3CCO)nc12, the viability score was 0.0417 (inactive).
